Results on ten molecules are retold here after PubChem BioAssay.

For orientation: inhibition means the drop in the measured response relative to a control, in per cent.

Several values for one entry are separate records, joined by “and”; a condition that tells them apart may be missing. Equal values may be shown once. For part of these data: Measured potencies and affinities stand elsewhere. Activity calls are given as the source filed them. Rule as the data show it, unless noted: active = inhibition above about 80%; inactive = the rest.

Assay [1] can be described thus: compounds altering circadian rhythm period length – cell-based, LOPAC library, luminescence reporter (AID 2774; call rule not given here;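 also: values are relative to mean of DMSO wells on each plate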). To be noted: circadian reporter cells, at 7 µM, actives lie on both sides.
Assay [2] relates to Hepatitis C virus NS3 helicase. Put plainly: blockers of NS3h binding to ssDNA – biochemical, fluorescence polarization, LOPAC1280 library, primary screen (AID 687035; in the data active = inhibition above about 37%). To be noted: Purified HCV NS3 helicase, Cy5-dT15 ssDNA binding fluorescence polarization; stronger effect = higher value; concentration not given here. A general note: In fluorescence polarisation assays a small probe gives low polarisation when free and higher when bound to something large.

Assay [3] can be described thus: compounds altering Cy5-DNA-NS3h complex signal – biochemical, LOPAC1280, artefact control for HCV NS3 helicase inhibitor project (AID 687037; call rule not given here). To be noted: Cy5-DNA-NS3h complex fluorescence interference counterscreen. On the technique in general: A counterscreen serves to expose hits that act by an unwanted route or on another target.
Assay [4] is described as follows: chitosan synthesis blockers in C. neoformans – flow cytometry, Cibacron Brilliant Red staining (AID 1347148; call rule not given here;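 also: compound exposure lasted three days at 37 degrees C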). To be noted: Cryptococcus neoformans chitosan, stronger effect = lower value; at 10 µM unless noted.
Assay [5] can be described thus: growth inhibition, single agents and combos, LFS_MB_1R, cell-based, cisplatin or BGB combos, synergistic combos for chromothripsis tumors (AID 1671452).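 Also: cells exposed for 96 hours before readout.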 To be noted: LFS_MB_1R medulloblastoma cells, stronger effect = higher value.
Assay [6] can be described thus: growth inhibition, single agents and combos, CRL2098, cell-based, BGB or cisplatin IC20 combos, synergistic combos for chromothripsis tumors (AID 1671454).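 Also: cells exposed for 96 h before readout; 0% = vehicle DMSO and 100% = killing by high DMSO.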 To be noted: CRL2098 osteosarcoma cells, drug combinations, stronger effect = higher value.
Assay [7] can be described thus: growth inhibition, single agents and combos, HD-MB03, cell-based, BGB or cisplatin IC20 combos, synergistic combos for chromothripsis tumors (AID 1671455; in the data active = inhibition above about 83%;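 also: 0% = vehicle DMSO and 100% = high DMSO as cytotoxic control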). To be noted: HD-MB03 medulloblastoma cells, stronger effect = higher value.
The nature of assay [8]: growth inhibition, single agents and combos, UWB1.289, cell-based, BGB or cisplatin combos, synergistic combos for chromothripsis tumors (AID 1671456).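 Also: cells exposed to compound for four days; 0% = vehicle DMSO and 100% = killing by high DMSO.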 To be noted: UWB1.289 ovarian carcinoma cells, stronger effect = higher value.
Assay [9] is described as follows: growth inhibition, single agents and combos, LFS_MB_2R, cell-based, cisplatin combos, synergistic combos for chromothripsis tumors (AID 1671457).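 Also: cells exposed to compound for four days before readout.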 To be noted: LFS_MB_2R medulloblastoma cells, stronger effect = higher value.
Assay [10] can be described thus: growth inhibition, MDA-MB-436, cell-based, BGB or cisplatin combos, synergistic combos for chromothripsis tumors (AID 1671458; call rule not given here;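 also: cells exposed for 96 hours; 0% = vehicle DMSO and 100% = killing by high DMSO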). To be noted: MDA-MB-436 breast carcinoma growth inhibition, drug combinations, stronger effect = higher value.
Assay [11] in a line: UWB1.289_BRCA1 ovarian cancer growth, cell-based, BGB or cisplatin combinations (AID 1671459). To be noted: UWB1.289 BRCA1 ovarian carcinoma, drug combinations, stronger effect = higher value.
A short description of assay [12]: drug combination toxicity in non-malignant astrocytes – cell-based, BGB or cisplatin IC20 combos, cytotoxicity control for chromothriptic childhood tumor combination screen (AID 1671460).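 Also: cells exposed to compounds for 96 hours before viability readout; 0% = vehicle and 100% = killing control.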 To be noted: Human astrocytes, viability inhibition, drug combinations, at 0.5 µM, stronger effect = higher value.
Assay [13] in a line: BT084 cell growth, single and combined drugs, ICGC_MB145, cisplatin and BGB IC40 combos (AID 1671461).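 Also: cells exposed to drugs for 96 hours; 0% = vehicle DMSO and 100% = high DMSO full killing control.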 To be noted: BT084 medulloblastoma cells, drug combinations, stronger effect = higher value.
The nature of assay [14]: RCMB18 cell growth, single agent and combined, cisplatin and BGB IC40 combos (AID 1671462).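 Also: cells exposed to compound for four days.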 To be noted: RCMB18 medulloblastoma cells, stronger effect = higher value.
Assay [15] can be described thus: CRL1545 cell growth, single agent and combined, cisplatin and BGB IC20 combos (AID 1671464).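 Also: cells exposed to compound for 96 hours before readout; 0% = vehicle DMSO and 100% = high DMSO killing control.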 To be noted: CRL1545 osteosarcoma cells, stronger effect = higher value.
Assay [16] in a line: compounds altering viability of human ES cells (AID 493140; call rule not given here;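 also: cells exposed to compounds for four days before counting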). To be noted: human embryonic stem cell survival screen; stronger effect = higher value.
The nature of assay [17]: blockers of polyQ-driven CASP3 activation – cell-based (AID 1583). To be noted: polyglutamine-induced caspase-3 activation, cell assay; stronger effect = higher value;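 tested at 10 µM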.
A short description of assay [18]: yeast 75Q aggregation reduction – 75Q-TubU reporter (AID 1593). To be noted: Yeast 75Q polyglutamine aggregation reporter.
Assay [19] can be described thus: restoration of touch response, mutant HTT neurons – whole organism, C. elegans mechanosensory neurons, N-terminal huntingtin (AID 1599). To be noted: C. elegans polyQ-huntingtin mechanosensory neurons, stronger effect = higher value.
Assay [20] can be described thus: blockers of cytochrome c efflux from mitochondria – biochemical, purified mitochondria (AID 1603).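 Also: mouse liver mitochondria challenged with calcium chloride; signal normalized to the plate average as 100%.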 To be noted: stronger effect = lower value.
The mark [21] stands for this setting: measured here: combination with cisplatin, at 0.5 µM.
Where [22] appears, read: measured here: combination with cisplatin, at 5 µM.

For the molecule `CC(C)C[C@H](NC(=O)[C@@H](O)[C@H](N)Cc1ccccc1)C(=O)O`, the period change in [1] was 0.15 h (inactive). Moreover, the inhibition in [2] is -4% (inactive). For the same molecule, the fluorescence ratio (interference) in assay [3] was 1 (inactive). In [4], the fold fluorescence was 3.88 [at 162.1 µM] (inactive).
As for `O=c1[nH]c(=O)n(C2CCCO2)cc1F` (centres undefined), the inhibition is -5.43% (inactive) and -39.4% (inactive) in [5] (at 0.5 µM); 2.48% and -16.7% in assay [5] (measured here: combination with BGB IC40, at 0.05 µM); -8.32% and -55.8% in [5] (setting [21]); -0.329% and -28.6% in [5] (setting [22]); 3.75% (inactive) and -63.9% (inactive) in assay [6] (at 0.5 µM); 7.31% and -58.1% in assay [6] (measured here: combination with BGB at IC20, at 0.5 µM). The inhibition in assay [6] (measured here: combination with cisplatin at IC20, at 0.5 µM) was 18.7% and -78.1%; in assay [7] (at 0.5 µM) it was 1.31% (inactive) and -8.99% (inactive); in assay [7] (measured here: combo with BGB at IC20, at 0.5 µM), -4.63% and -10.8%; in [7] (measured here: combo with cisplatin at IC20, at 0.5 µM), 6.01% and -7.71%; in assay [8] (at 0.5 µM), 3.3% (inactive) and -11.4% (inactive); in assay [8] (measured here: inhibition with BGB combination, at 0.05 µM), 7.79% and -33%. Also, the inhibition is 4.79% and -22.4% in assay [8] (measured here: inhibition with cisplatin combination, at 0.05 µM); -0.54% (inactive) and -25.9% (inactive) in assay [9] (at 0.5 µM); 8.78% and -21.2% in assay [9] (setting [21]); 11.8% and -36.1% in assay [9] (setting [22]); -0.47% (inactive) and -23.2% (inactive) in [10] (at 0.5 µM); -3.41% and -22.4% in assay [10] (measured here: BGB combination, at 0.5 µM). The inhibition in assay [10] (measured here: BGB combination, at 5 µM) was -17.4% and -31.2%; in [10] (measured here: cisplatin combination, at 0.5 µM) it was 0.87% and -34.6%; in [10] (measured here: cisplatin combination, at 5 µM), -5.11% and -24.1%; in assay [11] (BGB combination, concentration series, at 5 µM) it was 6.02% and -15.3%; in assay [11] (at 0.5 µM), 3.23% (inactive) and -25.5% (inactive); in [11] (cisplatin combination, concentration series, at 5 µM), 12% and 0.169%. The inhibition in assay [12] is 4.65% (inactive) and -9.75% (inactive); in [12] (measured here: combo with BGB IC20), 0.017% and -11.8%; in assay [12] (measured here: combo with cisplatin IC20) it was 11% and -8.67%; in [13] (at 0.5 µM), 11.3% (inactive) and -10.3% (inactive); in assay [13] (cisplatin combination, at 0.5 µM) it was -7.35% and -15%; in [13] (cisplatin combination, at 5 µM) it was -13.3% and -155%. The inhibition in [13] (measured here: BGB IC40 combination 0.05 uM, at 0.05 µM) was 5.6% and -35.5%; in [13] (single agent, at 5 µM), 10.4% and -13.1%; in assay [14] (at 0.5 µM), 1.7% (inactive) and -8.58% (inactive); in assay [14] (cisplatin combo, at 5 µM) it was 12.7% and -18.4%; in [14] (measured here: BGB IC40 combination, at 0.05 µM), -6.79% and -15.3%; in assay [14] (setting [21]) it was 2.62% and -23%. Moreover, the inhibition was -0.936% and -12.4% in assay [14] (single agent, at 5 µM); -31.3% (inactive) and -16.2% (inactive) in assay [15] (at 0.5 µM); -54.2% and -32.2% in assay [15] (measured here: with BGB IC20 combination, at 0.5 µM); -19.9% and -9.92% in [15] (measured here: with cisplatin IC20 combination, at 0.5 µM); 6.98% and -30.8% in [15] (single agent, at 0.05 µM); -17.9% and -2.7% in assay [15] (single agent, at 5 µM).
Turning to `Cc1cccc(CCN2CCC(C(=O)c3ccc(NS(C)(=O)=O)cc3)CC2)n1`, the fold fluorescence in assay [4] is 4.01 [at 124.5 µM] (inactive).
Regarding `Cc1c(C(=O)NN2CCCCC2)nn(-c2ccc(Cl)cc2Cl)c1-c1ccc(I)cc1`, the survival in [16] is 93 (inactive). Moreover, the fold fluorescence in assay [4] was 6.03 (inactive).
With `CC[C@H]1OC(=O)[C@H](C)[C@@H](O[C@H]2C[C@@](C)(OC)[C@@H](O)[C@H](C)O2)[C@H](C)[C@@H](O[C@@H]2O[C@H](C)C[C@H](N(C)C)[C@H]2O)[C@](C)(O)C[C@@H](C)CN(C)[C@H](C)[C@@H](O)[C@]1(C)O`, the inhibition in assay [17] was 6.36%. The same molecule had a score in [18] of 1.1. In assay [19], the rescue above control was 0.7. Besides, the cytochrome c release ratio in assay [20] was found to be 1.04.
With `CCN(CC)CC#CCOC(=O)C(O)(c1ccccc1)C1CCCCC1` (centres undefined), the period change in assay [1] was -0.025 h (inactive). Also, the survival in assay [16] was 12.5 (inactive). In assay [2], the inhibition was -3% (inactive). The fluorescence ratio (interference) in assay [3] is 0.9 (inactive).
Consider `CCOC(=O)c1ccc(OC(=O)CCCCCN=C(N)N)cc1`, for which the survival in assay [16] is 18.2 (inactive).
Regarding `CC(Cc1ccc(O)c(O)c1)(NN)C(=O)O` (centres undefined), the inhibition in assay [17] stood at 4.01%. The molecule further registered a score in assay [18] of 1.18. In [19], this molecule showed a rescue above control of -6.05. Besides, the cytochrome c release ratio in [20] is 0.84.
Take `NCC(O)c1ccc(O)c(O)c1` (centres undefined): in assay [1], the period change is 0.075 h (inactive). Besides, in assay [2], the inhibition was -3% (inactive). Further, the fluorescence ratio (interference) in [3] is 0.9 (inactive).
For the molecule `CC(C)NCC(O)c1ccc(NS(C)(=O)=O)cc1` (centres undefined), the period change in [1] was -0.07 h (inactive). The survival in [16] was 2.17 (inactive). Also, in [2], the inhibition was -2% (inactive). For the same molecule, in assay [3], the fluorescence ratio (interference) is 1 (inactive).
